Experimental data taken from PubChem BioAssay.
Values joined by “and” are separate entries in the source; they are usually repeats but may differ in a detail not shown here. Equal values may be shown once. Peptide text beside a SMILES is read from it. * marks the point of attachment. CH2Cl = ClC*

Assay: viability loss with induced miR-34 in A549 – imaging, A549 dox-inducible miR-34, nuclei and caspase counts, primary screen (AID 1347080); further: test concentration not given here
Settings: A549 miR-34 inducible, Hoechst nuclei count, 48 h; measured here: relative caspase fold change +Dox/-Dox

Structure (SMILES) | fold change
N[C@H]1C[C@@H]1c1ccccc1 | 1.15 and 1.49
O=C(NCCN1CCC2(CC1)C(=O)NCN2c1ccccc1)c1ccc2ccccc2c1 | 1.81
CCCCC/C=C\C/C=C\C/C=C\C/C=C\CCCC(=O)Nc1ccc2c(C)cc(=O)oc2c1 | 0.94
C=C1[C@@H](C)[C@H]2[C@H](Cc3ccccc3)NC(=O)[C@]23OC(=O)/C=C/[C@H](O)CCC[C@@H](C)C/C=C/[C@H]3[C@@H]1O | 1.09
CCNC(=O)[C@H]1O[C@@H](n2cnc3c(N)ncnc32)[C@@H](O)C1O (stereo not given in full) | 0.965
CCCCC/C=C\C/C=C\C/C=C\C/C=C\CCCC(=O)NCCc1c[nH]c2ccc(O)cc12 | 0.653
CCCC[C@@H](C)C(OC(=O)C[C@@H](CC(=O)O)C(=O)O)C(C[C@@H](C)C[C@H](O)CCCC[C@@H](O)C[C@H](O)[C@H](C)N)OC(=O)C[C@@H](CC(=O)O)C(=O)O (stereo not given in full) | 0.809
CCCCC/C=C\C/C=C\C/C=C\C/C=C\CCCC(=O)NOCCO | 0.519
O=C(CCC/C=C\C[C@@H]1[C@@H](/C=C/[C@@H](O)COc2cccc(C(F)(F)F)c2)[C@H](O)C[C@@H]1O)NC(CO)CO | 0.862
CC1OC(=O)C(C(C)C)NC(=O)C(C(C)C)OC(=O)C(C(C)C)NC(=O)C(C)OC(=O)C(C(C)C)NC(=O)C(C(C)C)OC(=O)C(C(C)C)NC(=O)C(C)OC(=O)C(C(C)C)NC(=O)C(C(C)C)OC(=O)C(C(C)C)NC1=O (stereo not given) | 1.28
CN=C(NS(=O)(=O)c1ccc(Cl)cc1)N1C[C@@H](c2ccccc2)C(c2ccc(Cl)cc2)=N1 | 0.468
CCCCC/C=C\C/C=C\C/C=C\C/C=C\CCCC(=O)Nc1ccc(O)cc1C | 0.979
CCCC(=O)N[C@H]1CCOC1=O | 0.504
Clc1ccc(C2CC3CCC2N3)cn1 (stereo not given) | 1.19
COC(=O)[C@@]1(O)CC2OC1(C)n1c3ccccc3c3c4c(c5c6ccccc6n2c5c31)C(=O)NC4 (stereo not given in full) | 1.29
C=C(C)[C@@H]1CCC(C)=C[C@H]1c1c(OC)cc(CCCCC)cc1OC | 1.03
COC(C/C=C/C=C/CC/C=C\CC(C)/C=C\C(=C/C(=O)O)CC(=O)O)/C(C)=C\C=C(/C)C(=O)O (stereo not given) | 1.25
CCCCC/C=C\C/C=C\C/C=C\C/C=C\CCCC(=O)NCC(O)CC(=O)O (stereo not given) | 1.27
C=C1[C@@H](C)[C@H]2[C@H](Cc3ccccc3)NC(=O)C23[C@H](OC(C)=O)/C=C/[C@](C)(O)C(=O)[C@@H](C)C/C=C/[C@H]3[C@@H]1O (stereo not given in full) | 0.464
CCCCC/C=C\C/C=C\C/C=C\C/C=C\CCCC(=O)NC[C@@H](C)O | 0.786

Structure (SMILES) | fold change
COC[C@H]1OC(=O)c2coc3c2[C@@]1(C)C1=C(C3=O)[C@@H]2CCC(=O)[C@@]2(C)C[C@H]1OC(C)=O | 1.29
Cn1c2cccc(=O)c-2nc2ccccc21 | 0.698
C[C@H](N)C(=O)N[C@@H](C)C(=O)N[C@@H](Cc1ccccc1)C(=O)CCl (H-Ala-Ala-Phe-CH2Cl) | 1.41
CO/C1=C\C(C)=C\[C@@H](C)[C@@H](O)[C@@H](C)C/C(C)=C/C=C/[C@H](OC)[C@@H]([C@@H](C)[C@@H](O)[C@H](C)[C@@]2(O)C[C@@H](O)[C@H](C)[C@@H](C(C)C)O2)OC1=O | 1.29
CCCCC/C=C\C/C=C\C/C=C\C/C=C\CCCC(=O)NC(CO)CO | 0.877
CCCCC/C=C\C/C=C\C/C=C\C/C=C\CCCC(=O)NCc1ccc(O)c(OC)c1 | 1.08 and 0.996
CCCCC/C=C\C/C=C\C/C=C\C/C=C\CCC(C)C(=O)NCCF (stereo not given) | 1.21
C=C(C)[C@H]1O[C@H]2CC[C@@]3(C)[C@@](O)(CC[C@H]4[C@@H]5OC(C)(C)[C@H]6C[C@@H]7C(=C)Cc8c(Cl)cc9[nH]c(c5c9c8[C@@]76O)[C@@]43C)[C@]23O[C@@H]3[C@H]1O | 1.48
CC(C)CC(NP(=O)(O)OC1OC(C)C(O)C(O)C1O)C(=O)NC(Cc1c[nH]c2ccccc12)C(=O)O (stereo not given) | 0.289
CCCCCCCC/C=C\CCCCCCCC(=O)Nc1ccccc1 | 0.81
CCCCC/C=C\C/C=C\C/C=C\C/C=C\CCCC(=O)N[C@@H](C)CO | 0.734
C[C@]12CCC3c4ccc(OC(=O)N(CCCl)CCCl)cc4CCC3C1CC[C@@H]2O (stereo not given in full) | 0.867
CCCCC/C=C\C/C=C\C/C=C\C/C=C\CCCC(=O)N[C@H](C)COP(=O)(O)O | 0.754
CCCCC/C=C\C/C=C\C/C=C\C/C=C\CCCC(=O)Nc1ccc([N+](=O)[O-])cc1 | 1.21
N#CC(C#N)=NNc1ccc(OC(F)(F)F)cc1 | 0.834
CCCCCCC(=O)O[C@H]1CC[C@H]2[C@@H]3C[C@H](O)C4=CC(=O)CC[C@]4(C)[C@H]3CC[C@]12C | 1.11
CO[C@@H]1C[C@@H](C[C@H]2CC[C@H](C)[C@H]([C@@H](C)C(=O)O)O2)O[C@]2(O[C@](C)([C@H]3CC[C@@](C)([C@@H]4O[C@@H]([C@H]5O[C@@](O)(CO)[C@H](C)C[C@@H]5C)C[C@@H]4C)O3)C[C@H]2C)[C@@H]1C | 1.75
C[C@@]1(CO)[C@H](O)CC[C@@]2(C)[C@H]1CC[C@H]1C[C@@H]3C[C@@]12CC[C@]3(O)CO | 0.966
CCOC(=O)CN1C(=O)CC(C[C@@H](O)C2C[C@@H](C)C[C@H](C)C2=O)CC1=O (stereo not given in full) | 1.21
COc1ccc(/C=C/C(=O)CC(=O)/C=C/c2ccc(OC)c(OC)c2)cc1OC | 0.752
